Anthrax LF prot – inhibitors of Bacillus anthracis lethal factor protease | inhibition, % at 10 µM | P15917 | 0.12% of 360,000 active | multiplex microsphere protease cleavage assay, LF | AID 588501
BoNT F protease – inhibitors of Botulinum neurotoxin F light chain protease | inhibition, % at 10 µM | 0.22% of 360,000 active | Multiplex microsphere protease cleavage assay, flow cytometry; in the data active = inhibition above about 35%, passing the limit was not always enough; inconclusive = no clear call, values can overlap the other calls
BoNT-A LC inh2 – blocks Botulinum neurotoxin A light chain protease; AID 588499; multiplex microsphere protease substrate cleavage, flow cytometry; 0.17% of 360,000 active; inhibition, % at 10 µM
PfHsp40 yeast – restores yeast growth despite PfHsp40 toxicity | 0.68% of 340,000 active | growth rescue, % at 12.5 µM | S. cerevisiae expressing PfHsp40, growth rescue, ATP luminescence; in the data active = growth rescue above about 28%, passing the limit was not always enough; inconclusive = no clear call, values can overlap the other calls;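 note: yeast W303a lacking pdr1 and pdr3 grown in galactose medium; growth measured after three days at 30 °C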
Autofluor counter – compound fluorescence in toxin protease inhibitor counterscreen. compound autofluorescence counterscreen, microsphere flow cytometry; active compounds read high. AID 624483. 3.1% of 360,000 active. fluorescence intensity (concentration not given with the values); in the data active = fluorescence intensity above about 16000; inconclusive = no clear call, values can overlap the other calls
MazF activator – MazEF (E. coli) toxin RNase activation | P0AE70 | FAM/BHQ RNA-DNA oligo cleavage fluorescence, 5 h | 0.32% of 350,000 active | AID 504720 | activation, % at 20 µM; in the data active = activation above about 50%
A number is an active result; n = inactive; u = inconclusive; x = no result given. In the library only some 4.3% were active in any assay of this set; here they are far more common. Cut-off read from the data, not from the text of the source, unless noted: active = inhibition above about 30%; inconclusive = no clear call, values can overlap the other calls; inactive = below that.

SMILES | Anthrax LF prot | BoNT F protease | BoNT-A LC inh2 | PfHsp40 yeast | Autofluor counter | MazF activator
CC(C)(OC(=O)c1ccc(C#N)cc1)c1cc2ccccc2c(=O)o1 | n | n | n | n | n | n
CCOc1ccc(OCCC(=O)OCC(=O)Nc2cc(OCC)c(N3CCOCC3)cc2OCC)cc1 | n | n | n | n | n | n
CN1C(=O)c2ccc(C(=O)NCc3ccc4c(c3)OCO4)cc2C1=O | n | n | n | n | n | n
CCCN=C(N)/C(C(=O)OCC)=C(\O)c1ccc(OC)cc1 | n | n | n | n | 21368 | n
CN(C)C(=O)c1cn(-c2ccccc2)nc1-c1cccs1 | n | n | u | n | 23620 | n
COc1cc(NS(=O)(=O)c2ccc(NC(=O)c3ccco3)cc2)nc(OC)n1 | n | n | n | n | 17434 | n
CCc1nnc(NC(=O)C2CCCN(c3nc4ccccc4s3)C2)s1 (stereo not drawn) | n | n | n | n | 19697 | n
COCCCn1c(SCC(=O)N2CCCC(C)C2)nnc1-c1ccco1 (stereo not drawn) | n | n | n | n | 21046 | n
COCCCNC(=O)c1c(N)n(-c2cccc(S(N)(=O)=O)c2)c2nc3ccccc3nc12 | n | n | n | n | n | n
O=C(CN1C(=O)NC2(CCCC2)C1=O)N1CCN(C(=O)c2ccco2)CC1 | n | n | n | n | 19470 | n
CCOc1ccc(CCNC(=O)COC(=O)COc2ccccc2C)cc1OCC | n | n | n | n | u | n
COc1ccc(OCC(=O)Nc2cccc(-c3nc4ccccc4[nH]3)c2)cc1 | n | n | u | n | 24148 | n
O=C(COc1ccccc1)Nc1cccc(-c2nc3ccccc3[nH]2)c1 | n | n | n | n | n | n
Cc1nnc(SCC(=O)Nc2ccc3c(c2)OCO3)s1 | n | n | n | n | n | n
O=C(c1ccc2c(c1)N(Cc1ccccc1)C(=O)c1ccccc1S2)N1CCCC1 | n | n | u | n | 21624 | n
CSc1ccccc1NC(=O)CSCc1ccc(Br)cc1 | n | n | n | n | 16464 | n
CC(OC(=O)CSc1ccccc1)C(=O)NC1CCCCC1C (stereo not drawn) | n | n | n | n | n | n
CS(=O)(=O)N1CCN(C(=O)c2ccccc2)C1 | n | n | n | n | 16660 | n
O=S(=O)(Cc1ccc(Cl)cc1)N1CCN(Cc2ccccc2)CC1 | n | n | n | n | n | n
N[C@@H](Cc1ccccc1)c1nnc(SCc2ccccc2Cl)o1 | n | n | u | n | 19863 | n
CCC1Oc2ccc(C)cc2N(CC(=O)N(Cc2ccc3c(c2)OCO3)CC2CCCO2)C1=O (stereo not drawn) | n | n | n | n | 24977 | n
Nc1nc(-c2ccc(Oc3ccccc3)cc2)cs1 | n | n | n | 185 | n | n
Cc1nnc(SCCn2c(N3CC(C)CC(C)C3)nc3c2c(=O)[nH]c(=O)n3C)s1 (stereo not drawn) | n | n | n | n | 23049 | n
COc1ccc(Cn2cc(CN3CCOCC3)nn2)cc1 | n | n | n | x | n | x
COc1ccc(C(CNC(=O)c2cccc(NS(=O)(=O)c3ccccc3)c2)N2CCCC2)cc1 (stereo not drawn) | n | n | n | n | n | n
SMILES | Anthrax LF prot | BoNT F protease | BoNT-A LC inh2 | PfHsp40 yeast | Autofluor counter | MazF activator
CCCCN1CC(=O)N2[C@H]3c4cc(Br)ccc4OC[C@@H]3[C@H](C(=O)OCC)[C@]2(C)C1=O | n | n | n | n | n | n
CCCCn1c(SCC(=O)Nc2nnc(CC)s2)nc2c1c(=O)n(C)c(=O)n2C | n | n | u | n | 21466 | n
O=C(Nc1ccc(Cn2cccn2)cc1)c1ccc(COc2ccc(Br)cc2)cc1 | n | n | n | n | n | n
N#CC1=C2SCN(Cc3ccco3)CN2C(=O)CC1c1c(F)cccc1Cl (stereo not drawn) | n | n | n | n | n | n
O=C(O)C1C2C=CC(C2)C1C(=O)Nc1cccc(F)c1 (stereo not drawn) | n | n | n | n | 22384 | n
COc1ccccc1C(=O)NNC(=S)NC(=O)c1ccco1 | n | n | n | 71.1 | n | n
COC(=O)[C@]12CCCCC=C1N(Cc1ccc(Cl)cc1Cl)C(=O)[C@H](CC(=O)NCC1CCCCC1)C2 | n | n | n | x | n | x
COc1ccc(NC(=O)c2oc3cc(C)c(C)cc3c2C)c(OC)c1 | n | n | n | n | n | n
NC(=O)C1CCN(C2CC(=O)N(c3ccc(F)c(Cl)c3)C2=O)CC1 (stereo not drawn) | x | x | x | 203.6 | x | n
C=CCn1c(COc2ccccc2)nnc1SCC(=O)N/N=C/c1ccc(C)cc1 | n | n | n | n | n | n
CCCCCCC(Cl)(Cn1ccnc1)c1ccccc1 (stereo not drawn) | n | u | n | 255.1 | n | n
O=C(COc1ccc(Cl)cc1)NCc1nnc(SCC(=O)Nc2ccc(F)cc2F)o1 | n | n | n | n | n | n
COC(=O)Cc1c(C)nc2nc(-c3ccc(OC)cc3)[nH]n2c1=O | n | n | n | n | 22942 | n
O=C(CSc1nnc2ccc(-c3ccccn3)nn12)N1CCCC1 | n | n | n | n | n | n
CN1CCN(S(=O)(=O)Cc2ccc(Cl)cc2)CC1 | u | 36 | n | n | n | n
Cn1c(SCC(=O)c2ccc(F)cc2)nnc1-c1cnccn1 | n | n | n | n | 18205 | n
COc1cccc(CNC(=O)c2cc(S(=O)(=O)N3CCOCC3)ccc2N2CCCC2)c1 | x | x | x | n | x | n
CCCCN(C(=O)CC1CCCC1)c1c(N)n(CCCC)c(=O)[nH]c1=O | n | n | n | n | n | n
CC1CC(C)CN(S(=O)(=O)c2ccc(C(=O)Nc3nnc(-c4cccs4)o3)cc2)C1 (stereo not drawn) | n | u | n | n | n | n
COc1ccc(-c2nc3nc(C)c(Cc4ccccc4)c(=O)n3[nH]2)cc1 | n | n | n | n | 22311 | n
COc1ccc(-c2c([C@H]3[C@@H]4C=CCC[C@@]4(C)C(=O)N3Cc3ccccc3)ccc3ccccc23)cc1OC | n | n | n | 44 | n | n
CN(C)c1nc2n(c(=O)n1)C(C#N)CS2 (stereo not drawn) | n | n | n | n | 16338 | n
CCCCNc1c(-c2ccc(OC)c(Sc3ccc(OC)cc3)c2)nc2ccccn12 | n | n | n | n | n | n
O=C(Nc1cccc(Cl)c1N1CCCC1)c1ccc([N+](=O)[O-])o1 | n | n | n | n | n | n
CCCN(CCC)Cc1cc(=O)oc2cc(C)c(Cl)cc12 | n | n | n | x | n | x
SMILES | Anthrax LF prot | BoNT F protease | BoNT-A LC inh2 | PfHsp40 yeast | Autofluor counter | MazF activator
Cc1ccc([N+](=O)[O-])cc1N=Cc1ccc(Br)s1 | n | n | n | n | 20554 | n
Cc1ccccc1Cc1c(C)nc2c(C(=O)NCc3ccc4c(c3)OCO4)cnn2c1C | n | n | n | n | 16548 | n
COc1ccc(CNc2oc(COc3ccccc3)nc2C#N)cc1 | n | n | n | n | n | n
CCOC(=O)c1cc(-c2ccc(N)cc2)sc1N | n | n | n | n | 18171 | n
CCC(=O)N(CC)c1nc(-c2ccc(OC)cc2)cs1 | n | n | n | n | 23376 | n
CC(=O)Nc1ccc(NC(=O)N(c2ccccc2)c2ccccc2)cc1 | n | n | n | n | n | n
Oc1c(C=C2N=c3ccccc3=N2)sc(=S)n1C1CCCC1 | 39 | n | 70 | n | n | n
CCOC(=O)CON1C(=O)c2ccccc2C1=O | n | n | n | n | n | n
COc1cccc(-c2cnc(C(O)c3ccc(C)cc3C)[nH]2)c1 (stereo not drawn) | n | n | n | x | n | x
O=C(c1cccn2c(=O)c3ccccc3nc12)N1CCN(Cc2ccc3c(c2)OCO3)CC1 | n | n | n | n | 20636 | n

From PubChem BioAssay
